Records with an inconclusive call do not appear. Active and inactive are the calls of the source. The call rests on the fitted dose curve; in most records, active means well fitted curve in the direction sought with a large enough effect; inconclusive means small, poorly fitted or top-dose-only effect, or another doubt; inactive means no such curve, though single readings can be large or run the other way.
Biological target: Luciferin 4-monooxygenase (Photinus pyralis) (UniProt P08659)
Assay: miR-21 counterscreen using purified firefly luciferase
Settings: purified P. pyralis luciferase, luminescence; series mostly up to 57.5 µM; activity change, negative = inhibition: at the top concentration
Description: MLPCN Grant: 1 R21 NS059478-01 Assay Provider: Qihong Huang, The Wistar Institute NCGC Assay Overview: MicroRNAs (miRNAs) are endogenously encoded small (~20-25 nucleotides), nonprotein-coding RNAs that are involved in post-transcriptional repression of target messenger RNAs (mRNAs) (Le and Hannon, 2004). Estimated to be involved in the regulation of 30% of all protein-coding mRNAs (Filipowicz et al., 2008), miRNAs play a significant role in many biological processes including cellular differentiation and tissue development (Ghildiyal and Zamore, 2009). […] Compounds active in the miR-21 FLuc assay were clustered using Leadscope and active chemical series were prioritized based on chemical properties, potential for medicinal chemistry optimization, and SAR. Within each chemical series, representative compounds were re-acquired to test for activity in a secondary assay based on the quality of their CRC, efficacy, and potency. This secondary assay to determine if compounds active in the miR-21 FLuc assay were just luciferase inhibitors. Compounds found active in both the miR-21 FLuc and purified FLuc assays are considered as false positives. Keywords: NIH Roadmap, MLPCN, MLSMR, qHTS, miR-21, firefly luciferase, FLuc, miRNA.
NCGC Assay Protocol Summary: Reagents: 50mM Tris acetate, pH 7.5; 10mM Mg acetate; 10uM D-luciferin (Sigma #L9504); 10uM ATP; 0.01% Tween-20; 0.05% BSA; 10nM P. pyralis luciferase (Sigma #L9506) Control compounds used were two known firefly luciferase inhibitors (compounds (2) and (5) in Auld et al., 2010), and DMSO. Assay Summary: Three microliters containing firefly luciferase substrates in buffer (final concentrations: 50mM Tris acetate, pH 7.5, 10mM Mg acetate, 0.01% Tween-20, 0.05% BSA, 10uM D-luciferin, and 10uM ATP) are dispensed into each well of a Greiner white, solid-bottom 1536-well format plate using a flying reagent dispenser (FRD). These assay plates were then treated with 23nL of compound or DMSO using a Kalypsys pin tool, which allows for delivery of a 6-point interplate titration of each compound to the assay plate (quantitative HTS), with a final compound concentrations ranging from approximately 60 µM to 7pM. One microliter of firefly luciferase in […] Tris-acetate buffer was then delivered by FRD to each well for a final enzyme concentration of 10nM. Luciferase activity was then measured using a ViewLux CCD imager (PerkinElmer), with an average exposure time of 2-30 seconds (2X binning, medium/high gain).

Sequence of Luciferin 4-monooxygenase (Photinus pyralis) (P08659 whole entry, looked up): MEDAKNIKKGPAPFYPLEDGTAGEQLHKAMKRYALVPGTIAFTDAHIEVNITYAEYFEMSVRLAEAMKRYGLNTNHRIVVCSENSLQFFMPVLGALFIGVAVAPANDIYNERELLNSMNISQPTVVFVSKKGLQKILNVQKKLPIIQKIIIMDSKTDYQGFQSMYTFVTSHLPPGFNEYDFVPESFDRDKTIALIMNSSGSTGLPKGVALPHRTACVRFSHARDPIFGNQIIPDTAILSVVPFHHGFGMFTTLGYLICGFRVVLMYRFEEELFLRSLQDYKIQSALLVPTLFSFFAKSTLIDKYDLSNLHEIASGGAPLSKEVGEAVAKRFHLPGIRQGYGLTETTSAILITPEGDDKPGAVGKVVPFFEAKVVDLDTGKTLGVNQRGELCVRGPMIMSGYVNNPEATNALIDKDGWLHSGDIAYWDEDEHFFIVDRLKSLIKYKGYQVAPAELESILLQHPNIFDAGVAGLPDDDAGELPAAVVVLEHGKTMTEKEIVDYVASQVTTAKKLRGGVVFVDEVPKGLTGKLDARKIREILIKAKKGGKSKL

| SMILES | activity change, negative = inhibition |
| --- | --- |
| N#Cc1cc2cc3c(cc2nc1SCC(=O)N1CCOCC1)OCO3 | -12.6% (inactive) |
| CN(C(=O)CSc1nnc(-c2ccccc2F)o1)C1CCCCC1 | -17.4% (inactive) |
| CCS(=O)(=O)c1oc(-c2ccc(F)cc2)nc1S(=O)(=O)c1ccccc1 | 0.873% (inactive) |
| Cc1ccccc1Nc1nc(N)nc(CN(C)c2ccccc2)n1 | 0.346% (inactive) |
| Nc1c(C(=O)Nc2ccccc2Br)sc2nc(-c3cccs3)ccc12 | -19% (inactive) |
| COc1ccc(-c2nnc(SCC(=O)Nc3cccc(F)c3)s2)cc1 | -12.9% (inactive) |
| CCc1nonc1NC(=O)c1oc2ccc(C)cc2c1C | -2.28% (inactive) |
| Cc1ccc(Nc2ncnc(N)n2)cc1C | -17.6% (inactive) |
| COc1ccccc1C(=O)n1nc(-c2ccco2)nc1NCc1ccc(Cl)cc1 | 0.108% (inactive) |
| Cc1ccc(-c2nc3cnccn3c2Nc2ccccc2)o1 | -19.4% (inactive) |
| Cc1ccc(-c2nc(NCc3ccco3)n(S(C)(=O)=O)n2)cc1 | 0.606% (inactive) |
| CCC(C)S(=O)(=O)c1oc(-c2cccs2)nc1S(=O)(=O)c1ccccc1 (stereo not given) | -12.1% (inactive) |
| Cc1c(-c2nc(-c3ccc(C(F)(F)F)cc3)no2)n(C)oc1=O | 6.33% (inactive) |
| Cc1cc(SCC(=O)Nc2nsc(-c3ccc(C(C)(C)C)cc3)n2)nc2ccccc12 | 1.68% (inactive) |
| Nc1c(-c2nc(-c3ccccc3Cl)no2)nnn1-c1ccccc1F | -14.3% (inactive) |
| O=C(CSc1nnc(-c2ccncc2)o1)Nc1nncs1 | -0.438% (inactive) |
| CN(C)c1ccc(CNc2nc(-c3ccco3)nn2S(C)(=O)=O)cc1 | 1.82% (inactive) |
| COc1ccc(CNc2nc(-c3ccco3)nn2C(=O)CC(C)C)cc1 | -7.56% (inactive) |
| Cc1cccc(N2CCN(C(=O)C3CCN(c4ncnc5c4nc4n5CCCCC4)CC3)CC2C)c1 (stereo not given) | -15.3% (inactive) |
| CCc1nonc1NC(=O)c1oc2ccccc2c1C | -6.73% (inactive) |

| SMILES | activity change, negative = inhibition |
| --- | --- |
| Cc1c(-c2nsc(NC(=O)c3cccs3)n2)nnn1-c1ccc(Cl)cc1 | -6.95% (inactive) |
| Nc1c(-c2nc(-c3ccncc3)no2)nnn1CC(=O)Nc1ccccc1 | -2.75% (inactive) |
| C/C(=N\NC(=O)c1ccncc1)c1ccc(NC(=O)c2ccc(Cl)cc2)cc1 | -10.4% (inactive) |
| COc1ccccc1NC(=O)CSc1nnc(-c2ccccn2)o1 | 3.59% (inactive) |
| Cc1ccccc1OCCn1cnc2c(N)ncnc21 | -2.86% (inactive) |
| COc1ccc(CCNc2ncnc3c2cnn3-c2cc(Cl)ccc2C)cc1 | 1.58% (inactive) |
| Cc1cccc(OCc2nnc(SCC(=O)Nc3ccc(N4CCOCC4)cc3)o2)c1 | 0.777% (inactive) |
| C[C@]12CC[C@H]3C(=CCc4cc(O)ccc43)[C@@H]1CCC2=O | -18.3% (inactive) |
| CSc1nsc(SCC(=O)Nc2ccc(F)cc2F)n1 | -4.78% (inactive) |
| COc1nc(Nc2cccc(C(F)(F)F)c2)nc(OC)n1 | -6.49% (inactive) |
| Cc1ccc(C(=O)Nc2ccc3c(c2)N(C)C(=O)c2ccccc2S3)cc1 | -1.26% (inactive) |
| CS(=O)(=O)n1nc(-c2ccc(Cl)cc2)nc1SCc1ccccc1 | -8.68% (inactive) |
| Cc1ccc(-c2nsc(SCC(=O)Nc3ccc4c(c3)OCO4)n2)cc1 | -19.4% (inactive) |
| COc1ccccc1NC(=O)c1sc2nc3c(cc2c1N)CN(Cc1ccccc1)CC3 | -1.23% (inactive) |
| Cc1cccc(-n2nnc(-c3nc(-c4cccs4)no3)c2N)c1C | 2.43% (inactive) |
| c1ccc(CSc2nnc3ccc(-c4cccs4)nn23)nc1 | -15.9% (inactive) |
| COc1cccc(NC(=O)CSc2nnc(-c3cccs3)o2)c1 | -3.97% (inactive) |
| Nc1c(-c2nc(-c3cccs3)no2)nnn1-c1cccc(F)c1 | -11.2% (inactive) |
| COCc1cc(C)nc2sc(C(=O)OC(C)C)c(N)c12 | -1.1% [at 2.3 µM] (inactive) |
| Cc1ccc(CNc2nc3nc(C)c(Cl)c(C)n3n2)cc1 | -5.45% (inactive) |

Reference: PubChem BioAssay AID493175 (National Center for Advancing Translational Sciences (NCATS), 2011)
